# Experimental data published in PubChem BioAssay (NCI).
# This is part of a sample that, as a whole, favours compounds with a hit. Of some 83,000 tested, about 20% had one in any assay.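 96-well plates, one dose, 48 hours. Percent growth reported; active if below 10.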 A number with no mark means an inactive call. The source made the active and inactive calls.
# System: T-47D breast
# Assay: NCI-60 one-dose screen, 48 h (100 = growth as untreated, 0 = no growth, -100 = all killed)
# Details: 10 µM unless noted
# Method: Growth inhibition of the T-47D human tumor cell line is measured as a screen for anti-cancer activity. Cells are grown in 96 well plates and exposed to the test compound for 48 hours. Compounds are tested at a single concentration, which is 10^-5 M for most compounds. The reported endpoint is percent growth (GI% or GIPRCNT), where numbers from 0 - 100% represent growth inhibition, and numbers from -100% - 0 represent cell death. For example, a value of 40 represents 60% growth inhibition. A value of 0 means no net growth occurred over the course of the experiment. A value of -40 indicates 40% of cells at the beginning of the experiment died by the end of the experiment. A value of -100 means all cells are dead at the end of the experiment.
# NCI-60 Human Tumor Cell Lines Screen was performed using the standard one-dose NCI protocol, which is described in more detail at https://dtp.cancer.gov/discovery_development/nci-60/default.htm.
# Compounds with GIPRCNT values below 10 were considered active. Activity score was based on GIPRCNT using the following formula: […]
# Score is 0 for GIPRCNT values of 100 or above, 50 for GIPRCNT values of 0, and 100 for GIPRCNT values of -100.
row,SMILES,growth
1,COc1ccc(C2CC(=O)c3c(O)c(OC)c(OC)c(OC)c3O2)cc1O (stereo not given),65.9%
2,COc1ccc2c(c1OC)C(=O)O[C@@H]2[C@H]1c2c(c(C#CC#Cc3ccc(F)c(F)c3)c3c(c2OC)OCO3)CCN1C,69.6%
3,O=C(Nc1ccc(C2=NCCCN2)cc1)c1ccc(C(=O)Nc2ccc(C3=NCCCN3)cc2)nc1,97.3%
4,Cc1cc2c(-c3nc4ccccn4c3Nc3cccc4ccccc34)c(O)c(O)cc2c(O)c1-c1c(C)cc2c(-c3nc4ccccn4c3Nc3cccc4ccccc34)c(O)c(O)cc2c1O,15.5%
5,Cc1cccc(NC(=O)[C@@H]2c3ccccc3C(=O)N(c3ccc(Cl)cc3)[C@H]2c2ccc(Cl)cc2)n1,41.6%
6,Cc1sc2c(c1C)c(=O)nc1c(-c3nc(-c4ccccc4)cs3)n[nH]n12,83.9%
7,Clc1ccc(Nc2nccc(Nc3ccc4[nH]ncc4c3)n2)cc1,30.1%
8,CS(=O)(=O)N1CCN(Cc2cc3nc(-c4cccc5[nH]ncc45)nc(N4CCOCC4)c3s2)CC1,-21.7% (active)
9,COC(=O)CCCNc1c(-c2c(O)c(O)cc3c(O)c(-c4c(C)cc5c(-c6nc7ccccn7c6NCCCC(=O)OC)c(O)c(O)cc5c4O)c(C)cc23)nc2ccccn12,26.1%
10,C=C1CC[C@@H]2[C@](C)(COC(C)=O)[C@H](OC(C)=O)CC[C@@]2(C)[C@@H]1C/C=C1/C(=O)OC[C@H]1OC(C)=O,42.8%
11,O=C(Cc1ccc(-c2ccc(OCCN3CCOCC3)cc2)cn1)NCc1ccccc1,34.2%
12,CC(=O)O[C@]1(C)C[C@H](O)[C@]2(O)C=CO[C@H](O[C@@H]3O[C@H](CO)[C@@H](O)[C@H](O)[C@H]3O)[C@@H]21,92%
13,COc1cnc2c(c1)C(=O)c1c-2n(CCCN2CCOCC2)c(=O)c2cc(Cl)ccc12,10%
14,COc1cc2nc(Nc3cccc(Cl)c3)nc(N)c2cc1OC,84.5%
15,CS(=O)(=O)N1CCc2c(-c3cnc(N)nc3)nc(N3CCOCC3)nc21,-37.2% (active)
16,Nc1c(Cl)cccc1[N+](=O)[O-],110%
17,COC(=O)[C@]12CC[C@@H](C)[C@H](C)[C@@H]1C1=CC[C@@H]3[C@@]4(C)C(C#N)=CC(C)=C4CC[C@@]3(C)[C@]1(C)CC2,68.2%
18,Cc1ccc(N)cc1CN1C(=O)c2ccccc2C1=O,110%
19,N#Cc1c(NC(=O)c2cccs2)[n+]([O-])c2ccc(F)cc2[n+]1[O-],76.9%
20,Clc1nc(Cl)c2ncn(CC#CCn3cnc4c(Cl)nc(Cl)nc43)c2n1,-21.5% (active)

row,SMILES,growth
1,Nc1nc(N)c2nc(-c3cccc(O)c3)c(-c3cccc(O)c3)nc2n1,2.15% (active)
2,O=C(Cc1ccccc1)Nc1nnc(NC2CCN(c3nnc(NC(=O)Cc4ccccc4)s3)CC2)s1,84%
3,CCN1CCN(Cc2ccc(Cc3ncc(F)c(-c4cc(F)c5nc(C)n(C(C)C)c5c4)n3)nc2)CC1,65.2%
4,COc1cc(Nc2ncc(F)c(Nc3ccc4c(n3)NC(=O)C(C)(C)O4)n2)cc(OC)c1OC,39%
5,Cc1ccc(-[n+]2c3cc(N)c(C)cc3nc3cc(C)c(Nc4ccccc4)cc32)cc1,-74.7% (active)
6,COc1cc(OC)c(/C=C/S(=O)(=O)Cc2ccc(OC)c(NCC(=O)O)c2)c(OC)c1,52.7%
7,CCCCn1c(C)nc2cc(Nc3nc(N4CCCCC4)nc4nc[nH]c34)ccc21,6.78% (active)
8,COc1cc(CCc2cc(NC(=O)c3ccc(N4C[C@@H](C)N[C@@H](C)C4)cc3)n[nH]2)cc(OC)c1,63.7%
9,C=CCCCC(=O)CCC(=O)OCC1O[C@@H](O[C@@H]2C(O)[C@@H](OC(C)=O)C(C)O[C@H]2O[C@H](CC=C)CCCCC)C(O)[C@@H](OC(=O)/C(C)=C/C)[C@@H]1OC(=O)/C=C/c1ccccc1 (stereo not given in full),-5.16% (active)
10,COc1ccc2c(CCCCC(c3ccccc3)c3ccccc3)c3[n+](cc2c1OC)CCc1cc2c(cc1-3)OCO2,-49.3% (active)
11,CCN1CCN(CCCN(C[C@H]2Cc3ccccc3CN2)[C@H]2CCCc3cccnc32)CC1,103%
12,COC(=O)[C@H](Cc1ccccc1)NC(=O)[C@@H](OC)[C@@H]1Cc2cc3cc(OC4CC(OC5CC(O)C(O)C(C)O5)C(O)C(C)O4)c(C)c(O)c3c(O)c2C(=O)[C@H]1OC1CC(OC2CC(OC3CC(C)(O)C(O)C(C)O3)C(O)C(C)O2)C(O)C(C)O1 (stereo not given in full),2.51% (active)
13,CCN(CC)CCNC(=O)c1c(C)[nH]c(/C=C2\C(=O)Nc3ccc(F)cc32)c1C,80.4%
14,Cc1cc(-c2cc(OC(=O)c3ccccc3)ccc2Cl)cc2nnc(Nc3ccc(OCCN4CCCC4)cc3)nc12,91.8%
15,O=C(Cc1ccc(/C=C/C(=O)c2ncc[nH]2)cc1)Nc1ccc(Br)cc1,17.5%
16,CN1CC[C@H](c2c(O)cc(O)c3c(=O)cc(-c4ccccc4Cl)oc23)[C@H](O)C1,0.506% (active)
17,O=C(N/N=C/c1ccc(Cl)cc1)c1cc(-c2cc3ccccc3o2)nn1-c1ccccc1,85.6%
18,Cc1nn(-c2nc3ccccc3[nH]2)c2c1C(c1ccc(O)cc1)CC(=O)N2 (stereo not given),88.7%
19,CCc1nc2ccc(Cc3ccc(C(=O)NO)cc3)cc2c(=O)n1CCc1ccccc1,-7.19% (active)
20,CCOC(=O)C1=C(C)N=C2Sc3cc(OC(F)(F)F)ccc3N2[C@H]1c1ccccn1,25.1%
